From PubChem
GRIN3A LBD mod – NR3A (human) ligand-binding domain modulation | NR3A LBD differential scanning fluorimetry, Tm shift; 0% = protein alone, 100% = glycine-bound protein | Tm shift relative to glycine control, % at 25 µM | 340,000 compounds, 2.5% hits | AID 1259313;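 active = melting temperature shift of at least 10% of the positive control shift, at one fixed dose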
TMEM16A act – activators or potentiators of mouse TMEM16A chloride channel; HEK293 TMEM16A/YFP-H148Q/I152L, iodide quench fluorescence; stronger effect = lower value; B-score at 10 µM; 340,000 compounds, 0.3% hits;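 active = fluorescence-ratio B-score plate-corrected deviation score at least 3 library SD below zero, with starting fluorescence score within 5 deviations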;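 note: channel opened by trigger with iodide after compound preincubation; score built on the fluorescence ratio of max minus min over baseline; more negative score means more quench and so TMEM16A activation or potentiation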
Target sequence (Q8BHY3 whole entry, looked up): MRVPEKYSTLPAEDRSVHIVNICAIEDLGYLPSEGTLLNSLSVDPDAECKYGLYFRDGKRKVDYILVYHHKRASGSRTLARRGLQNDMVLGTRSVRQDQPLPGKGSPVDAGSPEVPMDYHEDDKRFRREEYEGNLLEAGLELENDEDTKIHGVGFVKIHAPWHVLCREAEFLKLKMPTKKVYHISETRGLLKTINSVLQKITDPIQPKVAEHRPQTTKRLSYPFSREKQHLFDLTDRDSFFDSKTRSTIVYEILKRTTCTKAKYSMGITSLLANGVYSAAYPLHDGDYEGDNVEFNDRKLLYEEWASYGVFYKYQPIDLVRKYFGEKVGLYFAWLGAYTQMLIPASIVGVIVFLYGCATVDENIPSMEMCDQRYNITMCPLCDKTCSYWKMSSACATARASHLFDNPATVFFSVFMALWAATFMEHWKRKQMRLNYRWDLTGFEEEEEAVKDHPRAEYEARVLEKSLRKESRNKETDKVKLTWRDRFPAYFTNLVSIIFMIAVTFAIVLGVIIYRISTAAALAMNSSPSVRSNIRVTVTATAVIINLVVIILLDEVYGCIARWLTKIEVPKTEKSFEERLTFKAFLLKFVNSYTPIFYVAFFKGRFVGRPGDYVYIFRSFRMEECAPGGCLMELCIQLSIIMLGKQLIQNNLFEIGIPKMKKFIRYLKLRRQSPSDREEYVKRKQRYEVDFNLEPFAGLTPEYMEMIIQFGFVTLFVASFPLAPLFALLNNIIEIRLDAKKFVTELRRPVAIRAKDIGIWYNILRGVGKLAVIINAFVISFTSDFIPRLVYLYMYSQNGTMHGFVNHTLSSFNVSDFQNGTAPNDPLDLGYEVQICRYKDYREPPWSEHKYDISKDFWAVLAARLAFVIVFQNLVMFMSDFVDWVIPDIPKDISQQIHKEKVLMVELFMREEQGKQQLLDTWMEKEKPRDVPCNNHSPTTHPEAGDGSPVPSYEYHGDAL
CRFR2-BP ag – CRF-BP/CRF-R2 complex agonism | HEK293 CRF-R2/CRF-BP, calcium dye fluorescence (FLIPR); percent of saturating CRF peptide response | AID 588473 | 350,000 compounds, 0.46% hits | activation, % at 13.2 µM;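 active = activation of at least 50%, plus an integration ratio under a set limit after plate pattern correction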;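 note: plate controls were neutral control wells without compound for no effect and CRF at EC100 for full effect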
MPTP block – blocks calcium-induced mitochondrial swelling | isolated mouse mitochondria, Ca2+ swelling absorbance, 30 min | inhibition, % at 10 µM | 360,000 compounds, 1.4% hits;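 active = inhibition of 50% or more, scaled per plate between neutral and stimulator controls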;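 note: 0% = DMSO wells given calcium and 100% = 1 mM EGTA wells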
CRFR2-BP antag – CRF-BP/CRF-R2 complex antagonism. HEK293 CRF-R2/CRF-BP, CRF-induced calcium fluorescence. inhibition, % at 11.8 µM. 350,000 compounds, 0.59% hits;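 active = inhibition of the ligand-induced calcium signal above about 50% at the single tested concentration, limit read from the data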
TMEM16A inh – inhibitors of mouse TMEM16A calcium-activated chloride channel; 310,000 compounds, 1.2% hits; HEK293 TMEM16A/YFP iodide influx fluorescence, ionomycin; normalized B-score (activity score, 25-100; higher = stronger inhibition) at 10 µM;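 active = ratio plate-corrected score three or more library SD toward inhibition, starting fluorescence score within five deviations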;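 note: score derived from kinetic fluorescence span divided by baseline fluorescence per well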
* = called active by the depositor; i = inactive; / = not tested or not shown. This is a sample that favours compounds with a hit; in the whole collection about 5.1% have one here.

SMILES	GRIN3A LBD mod	TMEM16A act	CRFR2-BP ag	MPTP block	CRFR2-BP antag	TMEM16A inh
CCCSc1nc2sc3c(c2c(=O)[nH]1)CCN(Cc1ccccc1)C3	-4.3	-5.59*	43.9	-1.0	-13.6	i
O=C(CCc1nc(-c2ccccc2)c(-c2ccccc2)o1)OCc1ccc(Br)cc1	-1.4	i	7.2	-1.1	-13.3	i
CC(=O)C[C@@H](O)CC(=O)[C@@H]1OC(=O)CCCCCCCc2ccccc21	-1.8	i	0.1	0.4	-13.4	/
CCCCc1ccc(S(=O)(=O)NC(=O)C2(C)CCN2C(=O)c2cccc(F)c2)cc1 (stereo unspecified)	/	/	/	-0.5	/	/
CC1CCC(NC(=O)C2CCN(c3c4c(nc5ncnn35)CCC4)CC2)CC1 (stereo unspecified)	0.8	i	-1.4	-0.1	-10.5	i
Cc1ccc(S(=O)(=O)N2CCC(=O)N(C(COCc3ccc(Cl)c(Cl)c3)Cc3ccccc3)CC2)cc1 (stereo unspecified)	-1.7	/	70.8*	/	-36.7	i
CCCc1nc2ccc(Cl)cn2c1Cc1ccccc1OC	/	/	/	-0.1	/	/
O=C(CSc1ccc(F)cc1)NC12CC3CC(CC(C3)C1)C2	0.4	i	-2.0	1.0	-13.7	i
CCc1nc2ccc(C(=O)NCCN3CCOCC3)cn2c1N(CC)CCOC	/	/	/	-0.9	/	/
CCN(CC)c1ccc(/C=C/c2cc(-c3ccccc3)c3ccccc3n2)cc1	0.5	i	67.0*	1.2	-51.4	i
CC1CC(=O)c2c(cc3c(-c4c(O)cc(O)c5c(O)c6c(cc45)OC(C)CC6=O)c(O)cc(O)c3c2O)O1 (stereo unspecified)	23.8*	-19.9*	3.8	18.4	-3.0	i
COc1ccc(NC(=S)NC(NC(C)=O)C(Cl)(Cl)Cl)c([N+](=O)[O-])c1 (stereo unspecified)	-1.8	i	-1.9	4.3	0.6	i
CN(C)S(=O)(=O)c1ccc(S(=O)(=O)N(Cc2ccco2)Cc2ccccc2Cl)cc1	-11.9	-19.4*	45.0	5.0	-119.4	i
CCOC(=O)c1c(N)sc2c1CCC1C(=O)N(C3CCCCC3)C(=O)C21 (stereo unspecified)	13.0*	i	12.1	0.4	0.0	i
Cc1c(N(C)C(=O)C23CC4CC(CC(C4)C2)C3)c(=O)n(-c2ccccc2)n1C	11.0*	i	-0.2	5.5	-2.5	i
COc1ccc(OC)c(CCNC(=O)CC2(CC3=NS(=O)(=O)c4ccccc4N3)CCCC2)c1	1.9	i	-1.8	-2.0	43.5	i
Cc1cc(OCC(=O)NCC(c2ccc(F)cc2)N2CCOCC2)ccc1Cl (stereo unspecified)	4.6	i	2.5	-1.4	-9.3	/
Cn1nc(N2CCN(S(=O)(=O)c3ccccc3)CC2)c(=O)n(C)c1=O	-2.7	-29.5*	-0.1	-1.3	1.0	/
Cc1ccccc1N1CCN(C2CCCN(C(=O)c3cc[n+]([O-])cc3)C2)CC1 (stereo unspecified)	-3.0	i	-1.8	-1.5	0.8	i
CC1C(=O)OC(c2ccc(Br)cc2)C(C)(C)C1=O (stereo unspecified)	-0.4	i	0.4	1.3	3.5	i
Cc1cc(C)cc(OCC(=O)OCC(=O)NCc2cccs2)c1	16.1*	i	-6.2	0.4	28.5	i
COc1ccc(-c2ccc([C@H]3[C@H]4C=CC[C@@H](C)[C@@H]4C(=O)N3Cc3ccccc3)c(F)c2)cc1OC	-0.8	i	5.4	0.4	0.2	i
Cc1csc(NC(=O)c2cc3c(s2)-c2ccccc2OC3)n1	10.3*	i	-0.9	3.1	-11.3	i
Cc1ccccc1NC(=O)COC(=O)c1ccc(CSc2ccc(Cl)cc2)cc1	11.9*	i	4.6	3.0	-31.0	i
CCOC(=O)c1cc(CC)sc1NC(=O)c1ccc2c(c1)OCCO2	2.4	i	1.3	2.0	-5.0	i
SMILES	GRIN3A LBD mod	TMEM16A act	CRFR2-BP ag	MPTP block	CRFR2-BP antag	TMEM16A inh
COc1ccccc1N1CCN(C(=O)c2ccc(COc3cccc4c3OC(C)(C)C4)cc2)CC1	-1.6	i	-0.9	-2.7	11.8	i
CC(=O)c1cccc(CN2CCCC(C(=O)Nc3cccc(-n4cccn4)c3)C2)c1 (stereo unspecified)	10.0*	i	0.7	-1.4	3.6	i
CCN(Cc1cnn(C)c1)C(=O)c1cc(COc2ccc3c(c2)CCCC3)on1	-0.6	i	-1.1	0.7	5.7	i
COC(=O)c1ccc(Nc2cc(C)nc(-c3ccccc3O)n2)cc1	22.8*	i	16.1	-12.2	-21.4	i
c1ccc(-c2c(-c3ccccc3)n(Cc3ccco3)c3ncnc(NCCCn4ccnc4)c23)cc1	-0.2	i	-0.7	-3.5	1.0	100*
COc1ccc(C2NC(c3ccc(OC)cc3OC)C(C)C(=O)C2C)c(OC)c1 (stereo unspecified)	-1.9	-5.91*	-0.5	-2.4	8.0	i
COc1cc(CNc2ccccc2SC)cc(OC)c1OC	1.0	i	-7.2	8.5	73.1*	i
CCCCC(=O)Nc1ncc(S(=O)(=O)c2ccc([N+](=O)[O-])cc2)s1	-10.1	i	3.7	2.6	-28.7	i
N#Cc1c(Cl)nc(-c2ccncc2)nc1-c1ccccc1	10.6*	i	-0.7	0.1	33.3	i
Cc1ccccc1NC(=O)CSc1nnc(CNC(=O)c2ccc3c(c2)OCO3)n1C	-0.5	i	-3.0	-3.7	4.8	i
[O-][n+]1c2ccccc2c2n1CCCN=C2c1ccc(Cl)cc1	-0.5	i	-0.8	0.8	0.2	i
CCOC(=O)c1cnc(-c2ccccc2)nc1N1CC(C)OC(C)C1 (stereo unspecified)	-2.1	i	0.7	-1.8	-2.9	i
CCCN1C(=O)/C(=C/c2ccc(N3CCCC3)c(C)c2)NC1=S	-13.4	i	346.1*	5.7	-443.8	i
CCOC(=O)C1(CCCc2ccccc2)CCN(C(=O)Cc2nonc2C)CC1	1.0	-6.69*	-1.9	0.0	3.8	i
Cc1c(C(=O)N/N=C/c2c(O)ccc3ccccc23)nnn1-c1nonc1N	4.1	i	5.7	0.0	-9.3	i
CC(OC(=O)CCN=C1NS(=O)(=O)c2ccccc21)C(=O)Nc1ccc(S(N)(=O)=O)cc1 (stereo unspecified)	0.5	i	1.7	-1.2	-6.1	/
O=C(Cc1c(O)c2ccccc2[nH]c1=O)OC1CCCCC1	-2.6	i	-2.4	6.0	67.5*	i
CC(=O)N1CCOc2cc(S(=O)(=O)N3CCN(c4ccccc4)CC3)c(Cl)cc21	1.7	i	16.1	-2.8	53.9*	i
CC[n+]1c(/C=C/N(C)c2ccccc2)oc2ccc(Cl)cc21	-2.2	i	1.8	2.3	14.6	i
CC[C@]12c3[nH]c4ccc(OC)cc4c3CCN1C(=O)C(CC(=O)NCCc1ccccn1)C[C@@H]2C(=O)N1CCN(C(=O)C2CC2)CC1 (stereo partly specified)	-0.1	/	-0.2	0.1	4.1	/
C/C(=N\NC(=O)c1ccc(CN2CCc3ccccc3C2)cc1)c1ccccc1O	-2.7	i	2.3	0.5	-113.3	100*
CCOC(=O)C1CCN(C(=O)COC(=O)CN(C)S(=O)(=O)c2ccc(NC(C)=O)cc2)CC1	10.3*	i	1.0	-0.1	-12.9	i
